Most compounds without a hit are left out; they make up all but 17% or so of the library.
TGFb inhibitor = blocks TGF-b signaling; actives 1.2% (n = 410,000); HepG2 CAGA-GFP TGF-b/SMAD3 reporter, GFP fluorescence, 18 h; TGF-beta stimulated, 500 pg/mL final; AID 588855; Potency, µM (highest dose often 46.1 µM), inactives show at the top dose activity, negative = inhibition, actives largely listed as inhibitors; note: % is set by controls: 0 for no effect and ±100 for the full control effect; nearly all actives have a fitted effect of over 65% in size
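Cell-based qHTS in HEPG2 carrying a CAGA-GFP Smad reporter; compounds added before 500 pg/mL final TGF-beta, 18 h incubation at 37 degrees C, GFP fluorescence quantified per cell by imaging cytometry.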
HepG2 tox = kills HepG2 cells in TGF-b inhibitor counter-screen; actives 0.76% (n = 410,000); AID 588856; HepG2 CAGA-GFP viability, ATP luminescence, 18 h; Potency, µM (top dose mostly 46.1 µM), without a hit: top-dose activity change, negative = cytotoxicity, actives largely listed as cytotoxic
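CellTiter-Glo luminescence gave cytotoxicity after 18 hours at 37 degrees C. The cells were HepG2 CAGA-GFP in 1% FBS DMEM, stimulated with 500 pg/mL TGF-beta after compound addition. %Activity was normalised to no-cell wells (complete cell-killing) and DMSO (no toxicity), and curves were fitted and classified.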
DT40 TDP1 no CPT = qHTS for Inhibitors of human tyrosyl-DNA phosphodiesterase 1 (TDP1): qHTS in cells in absence of CPT; Potency, µM (titrated, usually from 46.2 µM), for the others: at the top dose activity change, negative = growth inhibition, most hits filed as inhibitors; DT40 Tdp1-/- hTDP1 cells, no CPT, ATP luminescence, 48 h; actives 15% (n = 420,000); note: % is set by controls: 0 for no effect and ±100 for the full control effect; nearly all actives have a fitted effect of over 55% in size
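Chicken DT40 Tdp1-/- cells complemented with human TDP1, screened without camptothecin (DMSO vehicle only), 400 cells/well. Compounds pin-transferred, cells incubated at 37 °C for at least 48 hr. Growth read as ATP-dependent luminescence (CellTiter-Glo, 30 min at RT).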
DT40 TDP1 CPT = growth inhibition of DT40 Tdp1-/-;hTDP1 cells with camptothecin (screen for TDP1 inhibitors); chicken DT40 Tdp1-/-;hTDP1 cells + 20 nM CPT, ATP luminescence, 48 h; Potency, µM (series often up to 46.2 µM), without a hit: top-dose activity change, negative = growth inhibition, most hits filed as inhibitors; actives 12% (n = 420,000); AID 686979; note: % is set by controls: 0 for no effect and ±100 for the full control effect; nearly all actives have a fitted effect of over 55% in size
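Chicken DT40 Tdp1-/- cells stably complemented with human TDP1 were seeded at 400 cells/well in medium containing 20 nM camptothecin, exposed to pin-transferred compounds, and grown at 37 °C for at least 48 hr. Viability was read as ATP luminescence.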
HT1080-NT tox = kills 2HG-producing HT-1080-NT fibrosarcoma cells; HT-1080-NT fibrosarcoma viability, CellTiter-Glo ATP luminescence, 48 h; Potency, µM (doses to about 46.1 µM), for inactives: at the top dose activity, negative = less viability, most hits filed as cytotoxic; actives 1.6% (n = 360,000); AID 686970;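 note: NT is the 2HG producing partner of a matched IDH1 knockdown line; 0% = DMSO-treated cells and -100% = media-only wells without cells; nearly all actives have a fitted effect of over 55% in size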
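Viability by CellTiter-Glo luminescence after 48 h compound exposure at 37C of HT-1080-NT cells (750/well, RPMI, 5% FBS). % activity scaled between DMSO wells and medium-only wells, then curve-fitted and categorized by curve class.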
HT1080 IDH1KD tx = toxicity to HT-1080 IDH1 knockdown cells (counter line); HT-1080 IDH1 knockdown viability, ATP luminescence, 48 h; Potency, µM (series often up to 46.1 µM), for the others: top-dose activity, negative = toxicity, actives largely listed as cytotoxic; actives 2% (n = 360,000); AID 686971;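 note: 0% = DMSO wells and -100% = cell-free medium wells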
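% activity derives from luminescence (CellTiter-Glo), normalised to DMSO and no-cell wells. HT-1080-IDH1KD cells, 750/well, had 48 h compound exposure at 37 °C.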
* = called active by the depositor; ? = inconclusive; . = no result shown; ! = repeats disagree; [ ] = dose if it differs, or a comment. Calls come from the whole dose curve; as a rule, active = well fitted curve in the direction sought with a large enough effect; inconclusive = small, poorly fitted or top-dose-only effect, or another doubt; inactive = no such curve, though single readings can be large; an effect the other way counts as inactive or inconclusive. Potency is the fitted concentration of half-maximal effect.

SMILES | TGFb inhibitor | HepG2 tox | DT40 TDP1 no CPT | DT40 TDP1 CPT | HT1080-NT tox | HT1080 IDH1KD tx
Cc1ccsc1/C=C1\SC(N)=NC1=O | -5.7% | -22.6% | -2.5% | -18.6% | 8.2% | 11.1%
CC[C@]12C(=O)N(C)C[C@H]([C@@H]3C(=O)N(C)C(=O)[C@@H]31)N2C(=O)c1ccc(Br)cc1 | 0.2% | -9.2% | -12.7% | 13.6% | 3.8% | 3.1%
Cc1noc(C)c1CSCC(=O)N(C)CC(=O)Nc1ccc(F)c(F)c1F | -7.9% | -4.0% | -18.5% | -12.3% | 1.0% | 0.4%
O=C(Nc1ccc([N+](=O)[O-])cc1)N1CCN(C(=O)C2CCCO2)CC1 (stereo not drawn) | -21.0% | -24.0% | 0.9% | 9.8% | -1.5% | -1.7%
CN(Cc1ccccc1)c1c([N+](=O)[O-])c(=O)n(C)c2ccccc12 | -7.4% | -19.2% | 14.6µM* | ? | 3.1% | -4.6%
CCN(CC)P(=O)(Nc1ccccc1Br)c1ccc(N(C)C)cc1NC(=O)c1ccco1 (stereo not drawn) | 0.8% | -19.5% | 23.1µM* | 29.1µM* | 17.6% | -4.5%
CC(=O)Nc1ccc(S(=O)(=O)NCCC(=O)N2CCN(C(c3ccccc3)c3ccccc3)CC2)cc1 | -10.3% | -28.8% | 16.4µM* | ? | -9.3% | -9.1%
COC(=O)c1c(C)cc(OC(=O)c2c(C)cc(O)c(C=O)c2O)c(C)c1O | . | . | 4.11µM* | 5.8µM* | . | .
CCOC(=O)C1CCCN(C(=O)c2cc3ccccc3oc2=O)C1 (stereo not drawn) | ? | 6.3% | -2.1% | -4.3% | 3.1% | 7.5%
Cc1cc(C)cc(NC(=O)/C=C/c2ccc([N+](=O)[O-])s2)c1 | 4.3% | -2.8% | 1.16µM* | ? | ? | ?
C[C@H](c1ccccc1)N1C[C@H](COCc2ccccc2)Oc2cc(N3CC[C@@H](N(C)C)C3)ccc2S1(=O)=O | . | . | -18.8% | 9.9% | 5.6% | 7.5%
COc1cccc(OC)c1C(=O)NCCOc1cc(C)cc(C)c1 | -0.1% | 2.0% | ? | -1.9% | 0.3% | 1.8%
COCCn1c(SCC(=O)NC(=O)Cc2ccccc2)nc2ccccc2c1=O | 10.6% | 5.5% | -2.1% | 2.3% | -2.2% | 2.8%
Cc1cc(C(=O)N2CCC2(C)C(=O)NCc2cccc3ccccc23)nn1C (stereo not drawn) | -4.2% | 4.1% | ? | -9.2% | 1.0% | 1.9%
COC(=O)[C@@]12CCCCN1[C@H](c1ccc(-c3cccc(Cl)c3)cc1)[C@H]1C(=O)N(C)C(=O)[C@H]12 | 3.6% | -6.4% | 23.1µM* | ? | -0.1% | 1.2%
CC(=O)SC1CC2=CC(=O)CC[C@@]2(C)C2CC[C@@]3(C)[C@@H](CC[C@@]34CCC(=O)O4)C12 (stereo partly drawn) | . | . | 16.4µM* | 13µM* | . | .
N#C/C(=C\c1ccccc1[N+](=O)[O-])C(=O)NC1CCCCC1 | -7.2% | -2.3% | 14.6µM* | ? | ? | 18.4µM*
CCC1CCCCN1C(=O)CSc1nnc(-c2cccc(Cl)c2)o1 (stereo not drawn) | -2.5% | -10.8% | 23.1µM* | 25.9µM* | 1.4% | -3.7%
CCOC(=O)C1CCN(C/C=C/c2ccccc2[N+](=O)[O-])CC1 | 1.8% | -10.9% | 2.6% | 5.7% | 0.8% | -6.6%
CC1CCCN(C(=O)c2ccc(NS(=O)(=O)c3cccc([N+](=O)[O-])c3)cc2)C1 (stereo not drawn) | -8.8% | -16.4% | ? | -26.6% | -6.0% | -0.2%
Cc1cc(C(C)(C)C)cc(C)c1Cn1c2[n+](c3ccc(C(F)(F)F)cc31)CCCCC2 | ? | -51.5% | 1.84µM* | 2.06µM* | 14.6µM* | ?
CCCC(=O)Nc1nc2ccc(NC(=O)c3ccccc3F)cc2s1 | -3.0% | -15.5% | 2.06µM* | 1.84µM* | ? | ?
O=C(COC(=O)CSc1ccc(Cl)cc1)NCCc1ccccc1 | 0.0% | -4.3% | -14.5% | ? | -18.3% | -9.9%
Cc1cc(C)n(C(=O)CN(C)S(=O)(=O)c2ccc([N+](=O)[O-])cc2)n1 | -11.9% | -8.5% | 2.1% | -10.1% | 3.2% | -1.3%
COC1CC(NC(C)=O)C(OC(=O)c2ccccc2)C(CBr)O1 (stereo not drawn) | 4.0% | -1.6% | -11.0% | -12.4% | 9.2% | 8.5%
SMILES | TGFb inhibitor | HepG2 tox | DT40 TDP1 no CPT | DT40 TDP1 CPT | HT1080-NT tox | HT1080 IDH1KD tx
NC(=O)C1CCN(C(=O)c2ccc(NS(=O)(=O)c3ccc(Br)s3)cc2)CC1 | 27.8% | 3.5% | 4.8% | 3.7% | -0.5% | 1.3%
Cc1ccc(S(=O)(=O)CCC(=O)OCC(=O)Nc2sccc2C#N)cc1 | -0.7% | -13.5% | -15.6% | -14.7% | -6.1% | -0.8%
CCN(C(=O)C1CCC(CNS(=O)(=O)c2cccc3nsnc23)CC1)c1ccc(C)c(C)c1 (stereo not drawn) | 0.3% | 9.1% | 25.9µM* | ? | . | .
CCCc1cc(-c2nc(-c3ccc(Cl)cc3)cs2)ccn1 | -29.5% | -59.1% | 18.4µM* | 18.4µM* | -12.0% | -0.4%
O=C(Nc1ccc(Oc2cccnc2)cc1)C1CCN(Cc2cccc(Cl)c2)CC1 | -4.5% | -24.3% | ? | 18.4µM* | -21.8% | ?
COC(=O)[C@@H]1CCCN1C(=O)c1c(OC)cc(=O)n2c1CCN(Cc1cc(OC)ccc1F)CC2 | . | . | -22.6% | -1.8% | . | .
COc1cccc(-c2nn(C)c3sc(C(=O)NCc4ccc(C)o4)cc23)c1 | -7.8% | -30.6% | 23.1µM* | ? | -19.8% | ?
CCn1nc(C)c(CN2CCCC(CNS(=O)(=O)c3ccc(OC)cc3)C2)c1C (stereo not drawn) | 13.9% | -3.9% | ? | 20.6µM* | -0.6% | -6.7%
O=C(/C=C/c1cccc([N+](=O)[O-])c1)Nc1cc(C(=O)O)cc(C(=O)O)c1 | 2.2% | 0.0% | ? | ? | 21.1% | 21.4%
O=C(CCN1C(=O)c2ccccc2C1=O)N1CCN(c2ccccn2)CC1 | 4.8% | -16.2% | -11.8% | 0.2% | 0.9% | 5.6%
Cc1ccccc1CN1[C@@H](CC2CCCCC2)COCCS1(=O)=O | 11.2µM* | 11.2µM*! | 12.6µM* | ? | -7.8% | -14.2%
COc1ccc(CCNC(=O)c2ccc(CSc3ccc(Cl)cc3)o2)cc1OC | . | . | 13.2µM* | 13.2µM* | ? | ?
CCSc1nnc2ccc(-c3ccco3)nn12 | -0.1% | 4.8% | 0.7% | -0.7% | 4.0% | 11.1%
O=C1NC(=S)NC1(c1ccccc1)c1ccccc1 | -2.5% | 4.0% | -10.7% | -9.3% | 5.9% | 21.0%
O=C(COc1ccccc1Cl)NC(=S)Nc1ccccc1N1CCCC1 | -19.9% | -22.6% | -0.4% | -23.8% | -0.3% | -5.5%
COc1ccc(C(=O)NCCS(=O)(=O)N2CCN(Cc3ccccc3)CC2)cc1 | -2.9% | 2.5% | 29.1µM* | -20.0% | -2.3% | -5.6%
Cc1cnc(-n2ncc(C(=O)N[C@H]3CCCCNC3=O)c2C2CC2)nc1-c1cccs1 | . | . | -17.9% | -22.0% | . | .
